Screen size: about 16,000 compounds; about 2,600 (16%) were called active. Another 20% or so got no clear call; they are omitted. The call rests on the fitted dose curve; in most records, active means well fitted curve in the direction sought with a large enough effect; inconclusive means small, poorly fitted or top-dose-only effect, or effect the other way; inactive means no such curve, though single readings can be large or run the other way. The list is a sample of the results. The source holds several records for some structures; these can differ, active in one and inactive in another.
molecular target: Cytochrome P450 2D6 (Homo sapiens) (UniProt P10635); experiment: Cytochrome panel assay with activity outcomes; settings: recombinant CYP, pro-luciferin dealkylation, luminescence, p450-cyp2d6; series mostly up to 57.1 µM; activity, negative = inhibition: at the top concentration
On the % scale 0 is the no-effect control and ±100 the full control effect.

Cytochrome P450 2D6 (Homo sapiens), sequence (P10635 whole entry, looked up): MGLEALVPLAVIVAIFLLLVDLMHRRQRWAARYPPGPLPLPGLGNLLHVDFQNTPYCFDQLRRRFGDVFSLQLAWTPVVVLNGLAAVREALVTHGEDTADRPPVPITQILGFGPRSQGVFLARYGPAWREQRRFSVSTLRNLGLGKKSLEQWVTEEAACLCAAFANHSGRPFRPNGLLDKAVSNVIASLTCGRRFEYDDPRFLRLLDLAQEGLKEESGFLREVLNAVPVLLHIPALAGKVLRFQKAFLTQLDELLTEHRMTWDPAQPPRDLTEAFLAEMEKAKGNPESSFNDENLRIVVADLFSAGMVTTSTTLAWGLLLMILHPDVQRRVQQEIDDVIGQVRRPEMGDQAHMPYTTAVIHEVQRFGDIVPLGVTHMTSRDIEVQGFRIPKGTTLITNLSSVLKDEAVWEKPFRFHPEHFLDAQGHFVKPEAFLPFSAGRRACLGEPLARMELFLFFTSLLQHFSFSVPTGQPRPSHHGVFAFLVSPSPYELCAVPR

| Compound | activity, negative = inhibition | AC50 |
| --- | --- | --- |
| COc1cccc(-c2nccc(NC3CCNCC3)n2)c1 | -13.3% (inactive) | – |
| C[C@@H](C(=O)Nc1ccc2ccccc2c1)[C@@H]1C[C@@]1(C)[C@@H](NS(=O)(=O)c1ccc(-c2ccccc2)cc1)c1ccccc1 | 3.73% (inactive) | – |
| CCOC(=O)c1cnn(-c2ccccc2)c1-n1cccc1C(=O)C(=O)Nc1ccccc1C(F)(F)F | -17.5% (inactive) | – |
| Cc1cc2ccccc2n1CCNC(=O)C1CCCC1 | – | 12.6 µM (active) |
| NCCS | -1.11% (inactive) | – |
| O=C(NCCCN1CCc2ccccc2C1)C1CCN(S(=O)(=O)N2CCCC2)CC1 | – | 7.94 µM (active) |
| Cn1cc(-c2nc3cnc(N4CCOCC4)nc3n(C3CC3)c2=O)c2ccccc21 | 0.0209% (inactive) | – |
| COc1ccc(C(=O)N/N=C(\C)Cn2nc([N+](=O)[O-])cc2C)cc1 | -23.1% (inactive) | – |
| C/C(CCN1CCc2nc(-c3ccccc3)c(-c3ccccc3)cc2C1)=N\OC[C@@H](C)[C@H](OCc1ccccc1)C(C)C | 13.5% [at 11.4 µM] (inactive) | – |
| CC(C)(C)NCC[C@@H](O)c1cc(C(F)(F)F)nc2c(C(F)(F)F)cccc12 | – | 0.316 µM (active) |
| O=C(N/N=C/c1cccc([N+](=O)[O-])c1)c1cc2c(ccc3ccccc32)o1 | -9.2% (inactive) | – |
| O=S(=O)(c1cccc2c(I)cccc12)N1CCCNCC1 | – | 10 µM (active) |
| O=C(O)c1nnsc1-c1ccc(-c2snnc2C(=O)O)cc1 | -3.33% [at 11.4 µM] (inactive) | – |
| Cc1nnc(NC(=O)c2cccc(NC(=O)C(C)C)c2)s1 | -16.4% (inactive) | – |
| O=C(Nc1cccn2ncnc12)c1ccc(Cl)cc1Cl | 2.48% (inactive) | – |
| O=C(NCC(c1cccnc1)N1CCOCC1)Nc1ccccc1 (centres undefined) | – | inactive |
| CCCNC(=O)OC[C@@H]1O[C@H](CCO/N=C\c2ccc(C(=O)N3[C@H](c4ccc(C)cc4)[C@@H](C)CC[C@H]3C(=O)OC)cc2)C=C[C@@H]1Oc1ccc(OC)cc1 | 9.53% [at 11.4 µM] (inactive) | – |
| CCC(C)C1NC(=S)N(C2CCCCC2)C1=O (centres undefined) | 11.4% (inactive) | – |
| CCOc1ccc(NC(=O)c2oc3ccccc3c2NC(=O)CC)cc1 | -24.9% (inactive) | – |
| O=C1C2CCCN2C(c2ccccc2F)N1c1ccc(Cl)cc1 (centres undefined) | -25.3% (inactive) | – |
| CC(=O)OC[C@@H]1O[C@H](C/C=N\OCC[C@H]2C=C[C@H](OC(C)=O)[C@@H](COC(C)=O)O2)C=C[C@@H]1OC(C)=O | -6.46% [at 11.4 µM] (inactive) | – |
| N#Cc1cccc(-c2cc(NCc3cccnc3)ncn2)c1 | -18.8% (inactive) | – |
| O=C(O)c1cc(C(=O)O)nc(C(=O)O)c1 | 0.571% [at 11.4 µM] (inactive) | – |
| C/C(CCC(=O)OC[C@@H]1O[C@H](C#Cc2ccccc2)C=C[C@@H]1Oc1ccc(C)cc1)=N/OC[C@@H](O)[C@H]1O[C@H]2OC(C)(C)O[C@H]2[C@@H]1O | 14.6% [at 11.4 µM] (inactive) | – |
| COc1ccc(-n2c(=O)c(-c3ccccc3)nc3cnc(N4CCNCC4)nc32)cc1 | -3.98% (inactive) | – |

| Compound | activity, negative = inhibition | AC50 |
| --- | --- | --- |
| Cc1sc2nc(SCC(=O)C(C)(C)C)n(Cc3ccco3)c(=O)c2c1C | -6.32% (inactive) | – |
| CC1=NNC(=O)C1CCC(=O)N/N=C\c1ccccc1[N+](=O)[O-] (centres undefined) | 3.05% (inactive) | – |
| COc1cc2nncc(SCc3ccc(Cl)c(Cl)c3)c2cc1OC | 1.56% [at 11.4 µM] (inactive) | – |
| Cc1cccc([C@@H]2CN(C)CCc3c2cc(O)c(O)c3Cl)c1 | -0.0741% (inactive) | – |
| NCCCCCCNS(=O)(=O)c1cccc2c(Cl)cccc12 | – | 12.6 µM (active) |
| Cc1ccc(NC(=O)c2sccc2SCc2cccc(C(F)(F)F)c2)cc1 | 1.61% (inactive) | – |
| CN(C)S(=O)(=O)Oc1ccsc1C(=O)Nc1ccc(Cl)cc1 | – | 22.4 µM (active) |
| CCCC(=O)Nc1nc2nc(-c3ccccc3)cc(-c3ccccc3)n2n1 | 9.65% (inactive) | – |
| CC(NC(=O)c1ccc(Cn2cc([N+](=O)[O-])cn2)o1)c1ccccc1 (centres undefined) | -9.64% (inactive) | – |
| Cc1ccccc1S(=O)(=O)O[C@@H]1NS(=O)(=O)c2ccccc21 | 6.51% [at 11.4 µM] (inactive) | – |
| CC(C)C(C(=O)NCC1CCCO1)N(Cc1ccco1)C(=O)CNS(=O)(=O)c1ccc(F)cc1 (centres undefined) | -2.69% (inactive) | – |
| O=C(O)c1cccc(C(=O)O)c1S(=O)Cc1ccccc1 (centres undefined) | -0.655% [at 11.4 µM] (inactive) | – |
| O=c1[nH]c(=S)c2[nH]c(=O)n(-c3ccccc3)c2[nH]1 | 7.71% [at 11.4 µM] (inactive) | – |
| Cc1cc(C)c(S(=O)(=O)Nc2ccccc2C(F)(F)F)c(C)c1 | – | 6.31 µM (active) |
| O=C(c1ccccc1)N1CCSC1=S | 2.21% (inactive) | – |
| CC(=O)OC[C@@H]1O[C@@H](O/N=C2/C[C@@H](O)[C@@H](O)[C@@H]3[C@@H]4C(=O)N(Cc5ccc6c(c5)OCO6)C(=O)[C@H]4CC[C@@H]23)[C@H](OC(C)=O)[C@H](OC(C)=O)[C@@H]1OC(C)=O | -5.23% [at 11.4 µM] (inactive) | – |
| CC(C)=CCC/C(C)=C/CC/C(C)=C/CSc1ccccc1C(=O)O | 6.75% (inactive) | – |
| CCC(=S)/C=C1\Sc2ccccc2N1CCCS(=O)(=O)O | -2.63% (inactive) | – |
| COc1cccc(OC)c1OCCNC[C@@H]1COc2ccccc2O1 | – | 251 nM (active) and inactive |
| Clc1ccc2c(c1)C=Nc1c(NCc3ccccc3)ncnc1O2 | -0.537% (inactive) | – |
| COc1ccc(-n2c(=S)[nH]c3cc(C(=O)NCCCN4CCCC4=O)ccc3c2=O)cc1 | -6.32% (inactive) | – |
| O=C(OCn1nnc2ccccc2c1=O)c1cccnc1 | 13.3% (inactive) | – |
| Cc1nc2cnc(N(C)C)nc2n(CCc2ccccc2)c1=O | -7.01% (inactive) | – |
| Cc1cnc(CNc2ccnc(-c3ccccc3C)n2)cn1 | -8.97% (inactive) | – |
| COc1ccc(-c2nc(C#N)c(N3CCC(C(N)=O)CC3)o2)cc1OC | 4.34% (inactive) | – |

| Compound | activity, negative = inhibition | AC50 |
| --- | --- | --- |
| O=C(NCCCc1ccccc1)c1cccs1 | -14.8% (inactive) | – |
| CCOCCCNC(=O)CCS(=O)(=O)Cc1ccc(C)cc1 | -3.09% (inactive) | – |
| CNS(=O)(=O)c1ccccc1C(=N)c1ccccc1 | 19.2% [at 11.4 µM] (inactive) | – |
| O=C(c1cccs1)n1nc(-c2ccc(Cl)cc2)nc1NCc1ccco1 | -9.76% (inactive) | – |
| O=C(O)/C(=C\c1ccc(O)cc1)c1cccc2ccccc12 | -6.42% [at 11.4 µM] (inactive) | – |
| Cc1ccc(N=Nc2c(N)[nH]n3c(=O)c4c(nc23)CCCC4)cc1 | -22% (inactive) | – |
| O=S(=O)(c1ccccc1)N1CCC2(CCCN(C(c3ccccc3)c3ccccc3)C2)CC1 | – | 0.501 µM (active) |
| Cc1cc(C(=O)OCC(=O)NCCCN2CCCC2=O)c2ccccc2n1 | 3.93% (inactive) | – |
| Clc1ccccc1CSc1nnc(-c2ccncc2)o1 | – | 2 µM (active) |
| CN(c1ccc(C(=O)NCC2CCCO2)cc1)S(=O)(=O)c1ccccc1 (centres undefined) | -3.97% (inactive) | – |
| O=C(NCC1CCCO1)c1onc(CSc2ccccc2F)c1C(=O)O (centres undefined) | 0.926% (inactive) | – |
| CC(C)c1ccc(-c2nnn(CCC(=O)O)n2)cc1 | 6.28% (inactive) | – |
| O=c1oc2ccccc2cc1-c1csc(NN=C2CCCCC2)n1 | – | 2.82 µM (active) |
| C[C@H]1[C@H](C)OC(=O)C[C@H](O)C[C@H](O)C[C@H](O)CC[C@H](O)[C@H](O)CC(=O)C[C@H](O)[C@H](C(=O)O)[C@H](O)C[C@H](O[C@@H]2O[C@@H](C)[C@H](O)[C@@H](N)[C@@H]2O)C=CC=CC=CC=CCCC=CC=C[C@@](C)(O)[C@H]1O | -1.84% [at 11.4 µM] (inactive) | – |
| O=C(OCCNC(=O)c1ccc2ccccc2n1)c1ccc(F)cc1 | – | 15.8 µM (active) |
| CCOC(=O)NNC1CC(=O)N(c2ccc(OC)cc2)C1=O (centres undefined) | -3.68% (inactive) | – |
| CN(C)c1ccc(-c2nccc(NCc3cccs3)n2)cc1 | – | 0.126 µM (active) |
| O=C(c1csnn1)N1CCC2(CC1)CN(c1ccccn1)C2 | – | 12.6 µM (active) |
| CS(=O)(=O)Nc1cccc(-c2ccc3ncnc(N4CCNCC4)c3c2)c1 | 3% (inactive) | – |
| O=c1ccn(-c2cccc(C(F)(F)F)c2)nc1-c1ccn(-c2ccccc2F)n1 | -11.5% (inactive) | – |
| COc1ccc(CC(=S)N2CCOCC2)cc1OC | 0.628% (inactive) | – |
| OC[C@H]1NC[C@H](O)[C@@H](O)[C@H]1O | 1.77% (inactive) | – |
| O=c1c(-c2cccc(Cl)c2)nc2cncnc2n1-c1ccccc1 | -20.1% (inactive) | – |
| COc1ccc(CNC(=O)c2csc(Cc3ccc(OC)cc3)n2)cc1 | -26.3% (inactive) | – |
| COc1ccc2[nH]cc(CCNc3ncnc4ccc(-c5ccccc5C#N)cc34)c2c1 | – | 7.94 µM (active) |

| Compound | activity, negative = inhibition | AC50 |
| --- | --- | --- |
| COc1ncc2nc(-c3ccccc3)c(=O)n(C)c2n1 | -1.94% (inactive) | – |
| COCCn1c(=O)c(-c2cc(F)cc(F)c2)nc2cnc(N3CCOCC3)nc21 | 9.89% (inactive) | – |
| Cc1cc(Cl)ccc1OCC(=O)N/N=C1\CCCc2ccccc21 | 19.9% (inactive) | – |
| CC(C)[C@@H]1O[C@H](/C=C\c2ccccc2)OCC1(C)C | -1.61% [at 11.4 µM] (inactive) | – |
| O=C(CC(c1ccccc1)c1ccccc1)Nc1ccc2c(c1)OCCO2 | – | 0.251 µM (active) |
| CCc1ccc2c(c1)c(N=NC1=NC(=O)CS1)c(O)n2CC | 1.76% (inactive) | – |
| Cn1c(C(N)=O)cnc1Sc1ncc(C(F)(F)F)cc1Cl | -16.3% (inactive) | – |
| CCOC(=O)N/N=C1/C[C@@H](O)[C@@H](O)[C@@H]2[C@@H]3C(=O)N(CC)C(=O)[C@H]3CC[C@H]12 | -3.76% [at 11.4 µM] (inactive) | – |
| Cc1ccc(C2CC2C(=O)NN)cc1 (centres undefined) | -14.7% (inactive) | – |
| CC(C)c1ccc(/C=C2\C=C(c3ccc4ccccc4c3)OC2=O)cc1 | 2.54% [at 11.4 µM] (inactive) | – |
| O=C(c1cccc(F)c1)N1CCC2(CC1)CN(c1cccc(-c3ccccc3)c1)C2 | 0.562% (inactive) | – |
| CC(=O)Nc1ccc(C2=NN(CC#N)C(=O)SC2)cc1 | -16.9% (inactive) | – |
| CCCS(=O)(=O)N1CCCC(C(=O)N2CCN(c3ccccc3)CC2)C1 (centres undefined) | -9.13% (inactive) | – |
| NC(=O)C1CCN(C(=O)CN2C(=O)c3ccccc3S2(=O)=O)CC1 | 8.05% (inactive) | – |
| O=C(NCCCN1CCc2ccccc2C1)Nc1ccc(Cl)cc1 | – | 3.55 µM (active) |
| CN1CCC(=NNC(=O)CSCc2ccccc2)CC1 | -21.6% (inactive) | – |
| CN(C)CCN(Cc1ccc(Cl)cc1)c1ccccn1 | – | 0.02 µM (active) |
| O=C(Nc1cccc(F)c1)N1CCCC2(CCN(C(=O)c3cc(C(F)(F)F)cc(C(F)(F)F)c3)CC2)C1 | -4.07% (inactive) | – |
| O=C(c1ccco1)N1CCC2(CC1)CN(Cc1cc(C(F)(F)F)cc(C(F)(F)F)c1)C2 | – | 6.31 µM (active) |
| Cc1c(NC(=O)Cn2ccc([N+](=O)[O-])n2)c(=O)n(-c2ccccc2)n1C | 23.1% (inactive) | – |
| Cc1nc2cnc(N3CCN(C)CC3)nc2n(C)c1=O | 12% (inactive) | – |
| Cn1cccc1C(=O)N1CCC2(CC1)CN(C(c1ccccc1)c1ccccc1)C2 | – | 3.16 µM (active) |
| O=C(Cn1c(C(F)(F)F)nc2ccccc21)c1ccc(F)cc1 | -10.1% (inactive) | – |
| COC(=O)[C@H](CCSC)NC(=O)C/C=C\[C@@H](C)[C@@H](CO)OC | 8.79% [at 11.4 µM] (inactive) | – |

Reference: PubChem BioAssay AID1851 (National Center for Advancing Translational Sciences (NCATS), 2009)
